Reference: the supplement of paper PMC10849652
About 8,800 targets were measured; listed, in parts, are those with a hit and a random draw of the rest. About 0.5% of all pairs of compound and target were hits.

Assays:
Experiment in all cases: log2 fold change, soluble protein after heating vs DMSO (PISA); higher = thermal stabilisation; K562 lysate, 10 uM; active = over 0.2 and 3.5 SD of the protein, either way, in both replicates (recomputed)
ibrutinib = compound: C=CC(=O)N1CCC[C@@H](n2nc(-c3ccc(Oc4ccccc4)cc3)c3c(N)ncnc32)C1 [ibrutinib]
In short: (§1)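 Following dounce homogenisation of K562 pellets in PBS pH 7.4 with 1 mM MgCl2, crude extract at 1 mg/mL protein was incubated for 30 min with 10 μM compound. Aliquots were then heated for 3 min over 48°C-58°C and pooled, NP-40 was added to 0.5% at 4°C, and soluble protein was recovered as the supernatant at 21,000xg for 90 min. Channel-sum-equalised TMTpro 16plex LC-MS/MS quantified this protein. Each value, from duplicates, is a log-two fold change in thermal stability relative to solvent controls.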

[1] = compound: CC(=O)c1cnc2ccc(-c3cc(Cl)c(O)c(Cl)c3)nc2c1N[C@H]1CC[C@H](CN(C)C)CC1
In short: as §1

ralimetinib = compound: CC(C)(C)Cn1c(N)nc2ccc(-c3[nH]c(C(C)(C)C)nc3-c3ccc(F)cc3)nc21 [ralimetinib]
In short: as §1

[2] = compound: CC(C)(O)CC(=O)NCCn1ccc2ncnc(Nc3ccc(Oc4cccc(C(F)(F)F)c4)c(Cl)c3)c21
In short: as §1

[3] = compound: CC(C)C1=C2N=C(C=C(N2N=C1)NCC3=CC=CC=C3)NCCCCCCN
In short: as §1

[4] = compound: CC1=C(C(CC(=O)N1)C2=CC=C(C=C2)C(F)(F)F)C(=O)NC3=C(C=C4C(=C3)C=NN4)F
In short: as §1

[5] = compound: CC1=C(C2=C(C=C1)C(=O)C3=CC=CC=C3N2CCCN)C
In short: as §1

[6] = compound: CC1=C(C=C(C=C1)NC(=O)C2=CC(=CC=C2)C(C)(C)C#N)NC3=CC4=C(C=C3)N=CN(C4=O)C
In short: as §1

[7] = compound: CC1=C(C=C(C=C1)NC(=O)C2=CC(=CC=C2)N(C)C)NC(=O)C3=CC=C(C=C3)O
In short: as §1

[8] = compound: CC1=CC=C(C=C1)SC2=C3C=C(SC3=CN=C2)C(=O)N
In short: as §1

[9] = compound: CCCS(=O)(=O)Nc1ccc(F)c(C(=O)c2c[nH]c3ncc(Cl)cc23)c1F
In short: as §1

barasertib = compound: CCN(CCCOc1ccc2c(Nc3cc(CC(=O)Nc4cccc(F)c4)[nH]n3)ncnc2c1)CCOP(=O)(O)O [barasertib]
In short: as §1

volasertib = compound: CC[C@@H]1C(=O)N(C)c2cnc(Nc3ccc(C(=O)N[C@H]4CC[C@H](N5CCN(CC6CC6)CC5)CC4)cc3OC)nc2N1C(C)C [volasertib]
In short: as §1

[10] = compound: CCn1c(C(=O)N(C2CC2)C2CC2)cc2c3c(ncn3C)c(Nc3cc(C)n(C)n3)nc21
In short: as §1

[11] = compound: CCn1cc(-c2ccnc3[nH]c(-c4cccc(CN(C)C)c4)cc23)c(-c2ccc(NC(=O)N(C)C)cc2)n1
In short: as §1

[12] = compound: CN1CCC(CNc2ccc3ncc(-c4cccc(OC(F)(F)F)c4)n3n2)CC1
In short: as §1

saracatinib = compound: CN1CCN(CCOc2cc(OC3CCOCC3)c3c(Nc4c(Cl)ccc5c4OCO5)ncnc3c2)CC1 [saracatinib]
In short: as §1

sotrastaurin = compound: CN1CCN(c2nc(C3=C(c4c[nH]c5ccccc45)C(=O)NC3=O)c3ccccc3n2)CC1 [sotrastaurin]
In short: as §1

vemurafenib = compound: CCCS(=O)(=O)Nc1ccc(F)c(C(=O)c2c[nH]c3ncc(-c4ccc(Cl)cc4)cc23)c1F [vemurafenib]
In short: as §1

[13] = compound: CC[C@@H]1C(=O)N(C)c2cnc(Nc3ccc(C(=O)NC4CCN(C)CC4)cc3OC)nc2N1C1CCCC1
In short: as §1

Measured: log2 fold change

PIP5K1A (UniProt Q99755)
UniProt Q99755, sequence (Q99755 whole entry, looked up): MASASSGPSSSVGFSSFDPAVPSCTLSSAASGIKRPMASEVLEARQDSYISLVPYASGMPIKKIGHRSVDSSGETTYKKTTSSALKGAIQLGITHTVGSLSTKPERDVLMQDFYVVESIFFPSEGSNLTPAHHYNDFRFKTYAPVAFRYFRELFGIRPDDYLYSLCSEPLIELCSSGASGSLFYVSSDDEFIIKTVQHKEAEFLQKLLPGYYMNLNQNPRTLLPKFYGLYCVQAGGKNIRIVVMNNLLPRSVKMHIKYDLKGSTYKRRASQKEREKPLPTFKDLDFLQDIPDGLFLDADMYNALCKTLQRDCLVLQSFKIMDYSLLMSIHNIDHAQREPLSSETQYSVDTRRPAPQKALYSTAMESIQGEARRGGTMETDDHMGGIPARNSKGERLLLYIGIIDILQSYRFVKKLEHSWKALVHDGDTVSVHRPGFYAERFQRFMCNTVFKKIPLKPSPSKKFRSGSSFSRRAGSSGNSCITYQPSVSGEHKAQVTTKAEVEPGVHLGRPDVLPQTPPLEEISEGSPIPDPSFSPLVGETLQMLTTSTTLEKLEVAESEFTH
active: [12] -0.514
inactive: ibrutinib 0.012 | [1] 0.201 | ralimetinib -0.053 | [2] 0.001 | [3] 0 | [4] 0.056 | [5] -0.127 | [6] 0.105 | [7] 0.02 | [8] -0.053 | [9] 0.029 | barasertib 0.108 | volasertib 0.07 | [10] -0.041 | [11] 0.027 | saracatinib 0.107 | sotrastaurin -0.018

PRKCSH isoform 2 (UniProt P14314)
UniProt P14314, sequence (P14314 whole entry, looked up): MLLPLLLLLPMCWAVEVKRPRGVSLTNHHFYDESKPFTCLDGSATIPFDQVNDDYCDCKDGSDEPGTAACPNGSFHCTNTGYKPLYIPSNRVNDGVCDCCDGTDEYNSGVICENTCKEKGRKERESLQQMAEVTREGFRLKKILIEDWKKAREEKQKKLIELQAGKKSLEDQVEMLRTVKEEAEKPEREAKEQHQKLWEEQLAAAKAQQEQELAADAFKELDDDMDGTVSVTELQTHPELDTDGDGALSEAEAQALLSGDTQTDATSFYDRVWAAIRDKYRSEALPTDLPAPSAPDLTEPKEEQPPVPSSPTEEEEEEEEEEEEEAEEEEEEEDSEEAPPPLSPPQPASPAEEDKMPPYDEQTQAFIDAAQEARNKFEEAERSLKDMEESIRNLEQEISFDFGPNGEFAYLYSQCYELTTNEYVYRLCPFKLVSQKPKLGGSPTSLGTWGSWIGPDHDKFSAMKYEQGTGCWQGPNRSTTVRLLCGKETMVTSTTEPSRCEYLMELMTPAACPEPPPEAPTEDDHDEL
inactive: ibrutinib -0.125 | [1] 0.069 | ralimetinib 0.012 | [2] -0.142 | [3] -0.004 | [4] 0.04 | [5] -0.017 | [6] 0.131 | [7] 0.132 | [8] -0.045 | vemurafenib 0.007 | [9] -0.053 | barasertib -0.159 | [13] 0.03 | volasertib -0.052 | [10] -0.101 | [12] 0.326 | saracatinib 0.022 | sotrastaurin 0.199
active: [11] -1.03

PKP3 isoform 2 (UniProt Q9Y446)
UniProt Q9Y446, sequence (Q9Y446 whole entry, looked up): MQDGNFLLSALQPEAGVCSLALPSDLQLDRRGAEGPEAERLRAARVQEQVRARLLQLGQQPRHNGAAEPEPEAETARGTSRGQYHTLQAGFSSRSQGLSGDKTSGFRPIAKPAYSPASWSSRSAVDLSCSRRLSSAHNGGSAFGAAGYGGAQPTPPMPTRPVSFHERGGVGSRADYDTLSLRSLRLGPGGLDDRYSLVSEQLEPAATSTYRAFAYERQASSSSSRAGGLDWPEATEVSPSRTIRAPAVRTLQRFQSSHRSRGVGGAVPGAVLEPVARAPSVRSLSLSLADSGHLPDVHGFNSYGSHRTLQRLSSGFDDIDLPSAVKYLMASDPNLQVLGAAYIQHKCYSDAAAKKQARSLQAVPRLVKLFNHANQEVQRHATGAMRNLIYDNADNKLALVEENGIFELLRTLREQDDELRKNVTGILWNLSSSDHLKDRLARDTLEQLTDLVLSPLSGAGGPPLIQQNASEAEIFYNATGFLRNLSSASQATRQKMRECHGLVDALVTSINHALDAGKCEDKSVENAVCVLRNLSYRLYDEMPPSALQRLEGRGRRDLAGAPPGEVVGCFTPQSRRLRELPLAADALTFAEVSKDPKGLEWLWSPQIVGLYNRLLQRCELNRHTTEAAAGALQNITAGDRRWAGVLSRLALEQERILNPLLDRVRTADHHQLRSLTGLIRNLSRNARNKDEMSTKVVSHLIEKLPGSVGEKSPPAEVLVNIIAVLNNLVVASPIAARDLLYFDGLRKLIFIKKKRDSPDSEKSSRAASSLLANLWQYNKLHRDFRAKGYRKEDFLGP
inactive: ibrutinib 0.005 | [1] -0.022 | ralimetinib -0.028 | [2] 0.009 | [3] -0.006 | [4] 0.014 | [5] 0.021 | [6] 0.004 | [7] -0.019 | [8] 0.052 | vemurafenib -0.087 | [9] 0.05 | barasertib -0.01 | [13] 0.061 | volasertib -0.005 | [10] 0.05 | [11] 0.027 | [12] -0.088 | saracatinib -0.037 | sotrastaurin 0.001

PDXK (UniProt O00764)
UniProt O00764, sequence (O00764 whole entry, looked up): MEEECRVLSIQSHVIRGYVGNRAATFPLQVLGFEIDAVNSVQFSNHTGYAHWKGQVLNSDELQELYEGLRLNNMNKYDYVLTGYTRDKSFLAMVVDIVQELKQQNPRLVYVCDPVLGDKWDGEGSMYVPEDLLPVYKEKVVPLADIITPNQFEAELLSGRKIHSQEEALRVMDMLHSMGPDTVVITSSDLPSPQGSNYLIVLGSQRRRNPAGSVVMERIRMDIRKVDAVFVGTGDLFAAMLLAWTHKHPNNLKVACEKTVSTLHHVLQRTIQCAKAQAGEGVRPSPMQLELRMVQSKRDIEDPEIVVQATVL
inactive: ibrutinib 0.007 | [1] 0.014 | ralimetinib 0.01 | [2] -0.006 | [3] -0.009 | [4] 0.017 | [5] -0.058 | [6] 0.016 | [7] -0.029 | [8] -0.001 | vemurafenib 0.005 | [9] -0.001 | barasertib -0.014 | volasertib 0.025 | [10] -0.004 | [11] -0.134 | [12] 0.156 | saracatinib -0.023 | sotrastaurin -0.016
active: [13] 0.329

PPP2CA (UniProt P67775)
UniProt P67775, sequence (P67775 whole entry, looked up): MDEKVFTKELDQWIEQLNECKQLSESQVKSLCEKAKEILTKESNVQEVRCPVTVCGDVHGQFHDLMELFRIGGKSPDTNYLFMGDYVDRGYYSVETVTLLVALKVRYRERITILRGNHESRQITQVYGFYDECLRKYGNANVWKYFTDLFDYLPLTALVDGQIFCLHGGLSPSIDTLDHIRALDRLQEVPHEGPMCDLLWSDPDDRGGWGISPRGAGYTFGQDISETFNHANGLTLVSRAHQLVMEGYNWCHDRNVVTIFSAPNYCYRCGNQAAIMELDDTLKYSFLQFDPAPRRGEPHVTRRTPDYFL
inactive: ibrutinib 0.042 | [1] 0.009 | ralimetinib 0.007 | [2] 0.083 | [3] -0.012 | [4] -0.017 | [5] -0.034 | [6] -0.047 | [7] -0.003 | [8] 0.036 | vemurafenib 0.061 | [9] -0.008 | barasertib -0.012 | [13] 0.032 | volasertib -0.012 | [10] 0.02 | [11] 0.13 | [12] 0.049 | saracatinib 0.039 | sotrastaurin -0.047

PRIM1 (UniProt P49642)
UniProt P49642, sequence (P49642 whole entry, looked up): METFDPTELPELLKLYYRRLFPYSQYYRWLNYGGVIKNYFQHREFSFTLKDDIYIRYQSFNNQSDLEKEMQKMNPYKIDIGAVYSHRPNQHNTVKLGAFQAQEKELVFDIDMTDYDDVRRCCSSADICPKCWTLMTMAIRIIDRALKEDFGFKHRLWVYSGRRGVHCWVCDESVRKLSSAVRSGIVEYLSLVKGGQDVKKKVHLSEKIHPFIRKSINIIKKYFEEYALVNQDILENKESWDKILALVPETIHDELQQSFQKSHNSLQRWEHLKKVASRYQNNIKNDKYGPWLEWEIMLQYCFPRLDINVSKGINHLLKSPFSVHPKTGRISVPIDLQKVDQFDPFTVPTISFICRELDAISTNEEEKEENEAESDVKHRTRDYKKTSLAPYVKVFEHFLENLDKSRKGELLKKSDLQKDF
inactive: ibrutinib -0.016 | [1] 0.014 | ralimetinib 0.056 | [2] 0.056 | [3] 0.016 | [4] 0.027 | [5] -0.019 | [6] 0.015 | [7] 0.011 | [8] 0.02 | vemurafenib -0.036 | [9] 0.022 | barasertib 0.031 | [13] -0.089 | volasertib -0.069 | [10] 0.062 | [11] -0.008 | [12] -0.029 | saracatinib -0.002 | sotrastaurin 0.007

PCF11 (UniProt O94913)
UniProt O94913, sequence (O94913 whole entry, looked up): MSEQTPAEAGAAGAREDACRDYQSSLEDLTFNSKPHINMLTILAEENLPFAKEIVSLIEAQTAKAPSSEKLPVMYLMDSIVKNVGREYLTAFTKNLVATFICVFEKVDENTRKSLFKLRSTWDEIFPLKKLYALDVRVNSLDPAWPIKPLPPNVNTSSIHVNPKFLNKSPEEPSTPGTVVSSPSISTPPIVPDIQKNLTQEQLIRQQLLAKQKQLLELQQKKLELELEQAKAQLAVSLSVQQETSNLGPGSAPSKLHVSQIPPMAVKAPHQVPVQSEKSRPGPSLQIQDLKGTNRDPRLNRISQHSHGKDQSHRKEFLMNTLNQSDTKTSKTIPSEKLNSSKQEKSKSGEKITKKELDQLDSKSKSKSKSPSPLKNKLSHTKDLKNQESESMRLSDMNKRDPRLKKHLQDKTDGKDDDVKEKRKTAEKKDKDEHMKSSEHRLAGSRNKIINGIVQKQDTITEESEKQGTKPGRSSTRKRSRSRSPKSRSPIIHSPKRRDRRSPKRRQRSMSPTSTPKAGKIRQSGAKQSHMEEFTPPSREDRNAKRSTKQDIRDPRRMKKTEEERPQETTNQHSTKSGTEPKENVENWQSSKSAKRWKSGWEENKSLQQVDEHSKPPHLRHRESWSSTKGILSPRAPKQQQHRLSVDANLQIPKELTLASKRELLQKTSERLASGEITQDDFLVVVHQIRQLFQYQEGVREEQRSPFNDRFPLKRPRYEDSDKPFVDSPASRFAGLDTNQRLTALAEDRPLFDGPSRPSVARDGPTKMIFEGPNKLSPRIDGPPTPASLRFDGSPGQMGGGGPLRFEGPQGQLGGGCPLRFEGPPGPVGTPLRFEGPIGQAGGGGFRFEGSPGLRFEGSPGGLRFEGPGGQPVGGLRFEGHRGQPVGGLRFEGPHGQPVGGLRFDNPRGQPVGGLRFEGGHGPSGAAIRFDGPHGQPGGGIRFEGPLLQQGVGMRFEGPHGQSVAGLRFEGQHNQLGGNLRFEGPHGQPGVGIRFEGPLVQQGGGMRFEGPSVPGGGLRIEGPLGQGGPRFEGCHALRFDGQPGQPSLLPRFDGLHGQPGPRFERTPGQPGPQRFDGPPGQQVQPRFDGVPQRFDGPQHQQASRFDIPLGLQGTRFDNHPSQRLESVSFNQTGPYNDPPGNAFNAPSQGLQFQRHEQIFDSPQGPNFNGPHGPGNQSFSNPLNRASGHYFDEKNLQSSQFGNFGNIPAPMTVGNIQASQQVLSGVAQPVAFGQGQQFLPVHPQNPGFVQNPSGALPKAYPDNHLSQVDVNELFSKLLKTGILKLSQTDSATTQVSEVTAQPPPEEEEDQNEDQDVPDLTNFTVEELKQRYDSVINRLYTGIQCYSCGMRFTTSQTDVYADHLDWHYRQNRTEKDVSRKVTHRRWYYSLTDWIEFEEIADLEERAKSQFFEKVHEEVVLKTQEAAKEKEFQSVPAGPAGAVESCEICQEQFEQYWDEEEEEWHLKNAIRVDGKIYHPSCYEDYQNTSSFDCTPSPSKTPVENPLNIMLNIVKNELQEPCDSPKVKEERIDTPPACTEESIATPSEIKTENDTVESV
inactive: ibrutinib -0.027 | [1] -0.006 | ralimetinib -0.005 | [2] -0.02 | [3] 0.022 | [4] 0.03 | [5] -0.02 | [6] -0.021 | [7] 0.045 | [8] -0.02 | vemurafenib 0.042 | [9] 0.012 | barasertib 0.015 | [13] 0.02 | volasertib -0.029 | [10] -0.045 | [11] 0.081 | [12] -0.018 | saracatinib -0.003 | sotrastaurin 0.006

POLR2B (UniProt P30876)
inactive: ibrutinib -0.011 | [1] -0.017 | ralimetinib 0.025 | [2] -0.018 | [3] 0.005 | [4] 0.029 | [5] -0.031 | [6] -0.014 | [7] 0.028 | [8] 0.032 | vemurafenib 0.021 | [9] -0.004 | barasertib 0.039 | [13] -0.049 | volasertib -0.074 | [10] 0.01 | [11] -0.029 | [12] 0.017 | saracatinib 0.016 | sotrastaurin 0.024

PPP1R11 (UniProt O60927)
inactive: ibrutinib -0.037 | [1] 0.058 | ralimetinib 0.062 | [2] -0.021 | [3] -0.024 | [4] 0.1 | [5] 0.052 | [6] 0.059 | [7] -0.037 | [8] -0.01 | [9] 0.069 | barasertib -0.04 | [13] 0.153 | volasertib 0.046 | [10] -0.101 | [11] 0.16 | [12] -0.067 | saracatinib -0.05 | sotrastaurin 0.001

PIK3C3 (UniProt Q8NEB9)
inactive: ibrutinib -0.056 | [1] -0.021 | ralimetinib -0.023 | [2] -0.096 | [3] 0.015 | [4] -0.032 | [5] -0.015 | [6] -0.002 | [7] -0.011 | [8] -0.056 | vemurafenib 0.032 | [9] 0.019 | barasertib -0.012 | [13] 0.098 | volasertib -0.025 | [10] -0.075 | [11] -0.226 | [12] 0.121 | saracatinib 0.008 | sotrastaurin 0.007

PITRM1 isoform 2 (UniProt Q5JRX3)
inactive: ibrutinib 0.007 | [1] -0.004 | ralimetinib 0.134 | [2] -0.009 | [3] -0.019 | [4] 0.001 | [5] -0.021 | [6] -0.001 | [7] -0.005 | [8] 0.012 | vemurafenib -0.026 | [9] 0.001 | barasertib -0.01 | [13] -0.018 | volasertib 0.127 | [10] -0.008 | [11] 0.07 | [12] -0.048 | saracatinib -0.021 | sotrastaurin 0.007

PIP4K2A (UniProt P48426)
inactive: ibrutinib -0.052 | [1] 0.086 | ralimetinib 0.032 | [2] -0.053 | [3] -0.043 | [4] -0.017 | [5] -0.019 | [6] -0.002 | [7] -0.028 | [8] -0.026 | vemurafenib 0 | [9] -0.009 | barasertib -0.051 | volasertib 0.087 | [10] 0.073 | [11] -0.035 | [12] 0.155 | saracatinib 0.036 | sotrastaurin 0.02
active: [13] 0.31

PIGO (UniProt Q8TEQ8)
inactive: ibrutinib 0.093 | [1] 0.016 | ralimetinib -0.039 | [2] -0.013 | [3] -0.068 | [4] -0.041 | [5] -0.05 | [6] -0.1 | [7] -0.047 | [8] -0.158 | vemurafenib -0.112 | [9] 0.109 | barasertib 0.064 | [13] 0.013 | volasertib -0.069 | [10] -0.081 | [11] -0.029 | [12] -0.043 | saracatinib -0.013
active: sotrastaurin -0.499

PUS3 (UniProt Q9BZE2)
inactive: ibrutinib -0.034 | [1] -0.025 | ralimetinib 0.05 | [2] 0.094 | [3] -0.046 | [4] 0.045 | [5] 0.136 | [6] -0.12 | [7] -0.006 | [8] 0 | vemurafenib 0.083 | [9] 0.036 | barasertib 0.074 | [13] -0.058 | volasertib -0.007 | [10] 0.071 | [11] 0.193 | [12] -0.195 | saracatinib 0.018 | sotrastaurin 0.052

PPIL2 (UniProt Q13356)
UniProt Q13356, sequence (Q13356 whole entry, looked up): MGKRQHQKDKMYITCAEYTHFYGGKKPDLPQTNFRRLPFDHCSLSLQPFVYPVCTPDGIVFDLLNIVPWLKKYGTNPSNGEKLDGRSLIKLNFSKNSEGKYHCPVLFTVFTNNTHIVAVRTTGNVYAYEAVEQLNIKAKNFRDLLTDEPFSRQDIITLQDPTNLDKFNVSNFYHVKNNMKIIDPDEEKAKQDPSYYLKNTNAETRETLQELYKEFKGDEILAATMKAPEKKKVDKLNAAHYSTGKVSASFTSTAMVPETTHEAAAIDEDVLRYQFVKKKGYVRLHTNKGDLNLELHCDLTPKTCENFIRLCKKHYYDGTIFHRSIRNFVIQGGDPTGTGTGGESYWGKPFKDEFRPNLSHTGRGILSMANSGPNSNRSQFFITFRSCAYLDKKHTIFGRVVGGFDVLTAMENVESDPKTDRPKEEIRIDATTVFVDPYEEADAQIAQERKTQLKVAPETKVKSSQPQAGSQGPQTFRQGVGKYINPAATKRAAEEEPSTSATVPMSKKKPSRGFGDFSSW
inactive: ibrutinib -0.002 | [1] -0.003 | ralimetinib 0.02 | [2] 0.025 | [3] 0.046 | [4] 0.011 | [5] -0.017 | [6] 0.033 | [7] 0.003 | [8] 0.005 | vemurafenib 0.012 | [9] 0.015 | barasertib 0.035 | [13] -0.013 | volasertib -0.06 | [10] 0 | [11] -0.023 | [12] 0.016 | saracatinib -0.032 | sotrastaurin 0.024

PRKD2 isoform 3 (UniProt Q9BZL6)
inactive: ibrutinib 0.026 | [1] -0.065 | ralimetinib 0.019 | [2] -0.122 | [3] 0.045 | [4] 0.04 | [5] -0.111 | [6] -0.034 | [7] 0.046 | [8] 0.007 | vemurafenib 0.041 | [9] -0.048 | barasertib 0.034 | volasertib -0.131 | [10] 0.097 | [11] 0.038 | [12] -0.07 | saracatinib 0 | sotrastaurin 0.085
active: [13] -0.358
